Assay [1] in a line: ATG_CRE_CIS: Attagene CIS-FACTORIAL HepG2 Assay for human cAMP Responsive Element (CRE) binding protein 3 (AID 2282926). The note with it: HepG2 CRE cis-reporter, Attagene multiplexed mRNA; actives raise or lower the signal. In a few lines:
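Human liver HepG2, transient MRTU transfection, 24 h compound exposure. Total RNA → oligo(dT) RT → PCR → 6-FAM primer extension → HpaI cut → CE. Activity called both directions vs DMSO.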

For assay [2], the target named is CCAAT/enhancer-binding protein beta (Homo sapiens) (UniProt P17676). The assay can be described thus: ATG_C_EBP_CIS: Attagene CIS-FACTORIAL HepG2 Assay for human CCAAT/Enhancer Binding Protein (C/EBP) beta (AID 2282927). Conditions: HepG2 Attagene cis-factorial transcription factor reporter; actives raise or lower the signal. In short, it runs like this:
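Endogenous C/EBPb-driven reporter transcripts measured in transfected human HepG2 cells at 24 h via RT-PCR and capillary electrophoresis of labelled fragments. Activity fitted in both directions relative to DMSO baseline.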

The nature of assay [3]: ATG_DR4_LXR_CIS: Attagene CIS-FACTORIAL HepG2 Assay for human Liver X Receptor (LXR), DR4 submotif (AID 2282929). The note with it: HepG2 Attagene DR4 cis-reporter, mRNA transcription; actives raise or lower the signal. In short, it runs like this: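 Measures endogenous transcription factor activity via a DR4-driven reporter transcript in human HepG2 cells. Compounds incubated 24 h; mRNA quantified by RT-PCR and capillary electrophoresis, analysed as gain or loss of signal versus DMSO.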

Assay [4] can be described thus: ATG_AP_2_CIS: Attagene CIS-FACTORIAL HepG2 Assay for human Activator Protein 2 (AP-2) (AID 2282932). Conditions: HepG2 AP-2 cis-reporter, Attagene transcription factor profiling; actives raise or lower the signal. In a few lines:
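HepG2, transient MRTU transfection, cis-regulated reporters; 24 h compound exposure; RNA isolated, RT-PCR, 6-FAM labelling, HpaI digest, CE fluorescence. DMSO = negative control/baseline, bidirectional fit.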

The nature of assay [5]: ATG_BRE_CIS: Attagene CIS-FACTORIAL HepG2 Assay for human Bone Morphogenetic Protein (BMP) Response Element (BRE) (AID 2282933). The note with it: HepG2 BMP response element reporter, Attagene transcription factor profiling; actives raise or lower the signal. In short, it runs like this:
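Read-out: reporter mRNA induction quantified by RT-PCR and capillary electrophoresis after 24 h chemical exposure of transfected HepG2 cells. Endogenous factor activity on the BMP response element; gain or loss fitted against DMSO baseline.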

Assay [6] has as its target Transcription factor E2F1 (Homo sapiens) (UniProt Q01094). The assay can be described thus: ATG_E2F_CIS: Attagene CIS-FACTORIAL HepG2 Assay for human E2F Transcription Factor 1 (AID 2282935). The note with it: HepG2 Attagene cis-reporter, E2F reporter RNA transcripts; actives raise or lower the signal. In short, it runs like this:
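Cis-element reporter mRNA induction in transiently transfected HepG2, 24 h exposure. Activity fitted in both directions relative to DMSO negative control.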

The nature of assay [7]: ATG_EGR_CIS: Attagene CIS-FACTORIAL HepG2 Assay for human Early Growth Response 1 (EGR1) (AID 2282938). Conditions: HepG2 Attagene CIS-FACTORIAL EGR reporter mRNA; actives raise or lower the signal. In short, it runs like this:
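Cell-based multiplex transcription assay: HepG2 carrying transfected cis-element reporter units, 24 h chemical treatment. Fluorescence from capillary electrophoresis of RT-PCR products gives mRNA levels; fitting is bidirectional relative to DMSO.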

Assay [8] can be described thus: ATG_M_19_CIS: Attagene CIS-FACTORIAL HepG2 Assay for M19 Transcription Factor (Internal Marker) (AID 2282939). Conditions: HepG2 Attagene CIS-FACTORIAL M19 internal marker reporter; actives raise or lower the signal. In a few lines: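 Readout: fluorescent reporter-transcript fragments by capillary electrophoresis after RT-PCR. Human HepG2 liver cells carried transfected MRTU constructs reporting endogenous transcription-factor activity; exposure 24 h. Gain or loss of signal fitted relative to DMSO.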

The nature of assay [9]: ATG_Ets_CIS: Attagene CIS-FACTORIAL HepG2 Assay for human Erythroblast Transformation Specific (ETS) (AID 2282941). The note with it: HepG2 ETS cis-reporter transcription, actives raise or lower the signal. In a few lines:
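Human HepG2 hepatoma cells were transiently transfected with promoter-driven reporter constructs and treated for 24 hours. Reporter transcripts were quantified by RT-PCR with fluorescent primer extension; bidirectional curve fitting used DMSO as reference.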

The target of assay [10] is Hepatocyte nuclear factor 3-beta (Homo sapiens) (UniProt Q9Y261). As to the kind of experiment: ATG_FoxA2_CIS: Attagene CIS-FACTORIAL HepG2 Assay for human Forkhead box A2 (FOXA2) (AID 2282942). The note with it: HepG2 cis-reporter transcription factor activity, 24 h; actives raise or lower the signal. In a few lines: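 In transiently transfected human HepG2 cells, promoter-driven reporter mRNA levels after 24 h chemical exposure are determined via RT-PCR with capillary electrophoresis. DMSO serves as baseline for bidirectional fitting.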

The nature of assay [11]: ATG_FoxO_CIS: Attagene CIS-FACTORIAL HepG2 Assay for human Forkhead box O (FoxO) (AID 2282943). Conditions: HepG2 Attagene cis-reporter, FoxO element, mRNA; actives raise or lower the signal. In a few lines: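 Endogenous transcription factor activity read from multiplexed cis-promoter reporter transcripts in transiently transfected HepG2, 24 h after dosing. Reporter RNA measured via RT-PCR plus capillary electrophoresis of FAM-labeled products; gain or loss relative to DMSO.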

Assay [12] can be described thus: ATG_GATA_CIS: Attagene CIS-FACTORIAL HepG2 Assay for human GATA Binding Protein (AID 2282944). The note with it: HepG2 GATA cis-element reporter, Attagene multiplex mRNA; actives raise or lower the signal. In short, it runs like this:
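Read-out: fluorescent reporter mRNA fragments resolved by capillary electrophoresis after RT-PCR. Human liver HepG2 cells carried transiently transfected cis-regulated reporter constructs; chemicals incubated 24 h; gain or loss of signal fitted relative to DMSO.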

Assay [13] can be described thus: ATG_GLI_CIS: Attagene CIS-FACTORIAL HepG2 Assay for human Zinc Finger Protein GLI1 (AID 2282945). The note with it: HepG2, Attagene cis-factorial reporter mRNA, GLI element; actives raise or lower the signal. In a few lines:
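Bidirectional curve fits relative to DMSO, using reporter mRNA levels from RT-PCR plus capillary electrophoresis. Cells were HepG2 transiently carrying cis-regulated reporter constructs, harvested 24 h after dosing.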

Assay [14] in a line: ATG_M_06_CIS: Attagene CIS-FACTORIAL HepG2 Assay for M06 Transcription Factor (Internal Marker) (AID 2282950). Conditions: HepG2 Attagene CIS-FACTORIAL M06 internal marker reporter; actives raise or lower the signal. In short, it runs like this:
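Terse: HepG2, transient MRTU transfection (FuGene 6), 24 h dosing; total RNA, oligo(dT) RT, PCR, FAM label, HpaI cut, capillary electrophoresis; bidirectional fit vs DMSO baseline; background-control endpoint.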

Assay [15] in a line: ATG_MRE_CIS: Attagene CIS-FACTORIAL HepG2 Assay for human Metal Responsive Element (MRE) (AID 2282954). The note with it: HepG2 MRE cis-reporter transcription, Attagene multiplex; actives raise or lower the signal. In a few lines:
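Transient MRTU transfection of HepG2 (FuGene 6); 24 h dosing; total RNA → oligo(dT) RT, PCR, 6-FAM primer extension, HpaI cut, CE. Bidirectional fit vs DMSO.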

The target of assay [16] is Paired box protein Pax-6 (Homo sapiens) (UniProt P26367). The assay can be described thus: ATG_Pax6_CIS: Attagene CIS-FACTORIAL HepG2 Assay for human Paired Box 6 (PAX6) (AID 2282956). Conditions: HepG2 CIS-FACTORIAL PAX6 reporter transcription, RNA readout; actives raise or lower the signal. In short, it runs like this: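 Multiplexed cis-reporter HepG2 system; 24 h treatment; reporter mRNA read by RT-PCR/CE fluorescence; bidirectional fit vs DMSO.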

The nature of assay [17]: ATG_PXRE_CIS: Attagene CIS-FACTORIAL HepG2 Assay for human Pregnane X Receptor Element (PXRE) (AID 2282957). Conditions: HepG2 Attagene CIS-FACTORIAL PXRE reporter, mRNA; actives raise or lower the signal. In a few lines: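 Transfect HepG2 with MRTUs (cis promoter elements); dose chemical, incubate 24 h; isolate RNA, RT with oligo(dT), PCR, 6-FAM label, HpaI cut, CE. Gain/loss fit vs DMSO.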

The nature of assay [18]: ATG_Sox_CIS: Attagene CIS-FACTORIAL HepG2 Assay for human SRY-box transcription factor (SOX) (AID 2282960). Conditions: HepG2 Attagene cis-factorial SOX reporter, mRNA; actives raise or lower the signal. In short, it runs like this: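 After 24 h of chemical treatment, transfected HepG2 reporter cells are lysed for total RNA. Transcript levels come from RT-PCR with labelled primer extension and capillary electrophoresis, analysed bidirectionally versus DMSO.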

Assay [19] deals with Transcription factor Sp1 (Homo sapiens) (UniProt P08047). As to the kind of experiment: ATG_Sp1_CIS: Attagene CIS-FACTORIAL HepG2 Assay for human Specificity Protein 1 (Sp1) (AID 2282961). Conditions: HepG2 Sp1 cis-reporter transcription, actives raise or lower the signal. In a few lines: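 Sp1-driven reporter mRNA, read as capillary electrophoresis fluorescence after RT-PCR, in transiently transfected HepG2 cells dosed for 24 h; signal change in either direction relative to DMSO.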

The nature of assay [20]: ATG_SREBP_CIS: Attagene CIS-FACTORIAL HepG2 Assay for human Sterol Regulatory Element Binding (SREBP) (AID 2282962). Conditions: HepG2 Attagene cis-factorial SREBP reporter, mRNA; actives raise or lower the signal. In short, it runs like this: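 mRNA induction of transfected cis-promoter reporters in HepG2 cells, 24 h post-dose. Detection: RT-PCR with 6-FAM-labelled products, HpaI digest, capillary electrophoresis. DMSO served as negative control and baseline.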

Activity calls are given as the source filed them. Rule for the calls: active = hit-call score of the fitted dose curve at least 0.9, where 1 is the maximum; inactive = score below 0.9.

Sequence of Paired box protein Pax-6 (Homo sapiens) (P26367 whole entry, looked up): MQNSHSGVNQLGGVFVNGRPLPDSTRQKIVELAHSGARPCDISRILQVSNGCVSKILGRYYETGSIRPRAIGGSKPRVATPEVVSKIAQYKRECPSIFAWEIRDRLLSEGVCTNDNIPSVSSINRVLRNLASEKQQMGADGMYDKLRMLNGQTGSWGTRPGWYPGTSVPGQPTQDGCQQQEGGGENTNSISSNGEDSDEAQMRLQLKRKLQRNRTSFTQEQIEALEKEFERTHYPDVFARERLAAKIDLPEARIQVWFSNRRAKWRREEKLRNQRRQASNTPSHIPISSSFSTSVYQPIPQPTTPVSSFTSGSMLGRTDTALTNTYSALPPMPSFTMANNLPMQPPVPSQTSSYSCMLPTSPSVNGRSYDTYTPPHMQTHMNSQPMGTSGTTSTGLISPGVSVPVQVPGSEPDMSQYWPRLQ
Sequence of Transcription factor Sp1 (Homo sapiens) (P08047 whole entry, looked up): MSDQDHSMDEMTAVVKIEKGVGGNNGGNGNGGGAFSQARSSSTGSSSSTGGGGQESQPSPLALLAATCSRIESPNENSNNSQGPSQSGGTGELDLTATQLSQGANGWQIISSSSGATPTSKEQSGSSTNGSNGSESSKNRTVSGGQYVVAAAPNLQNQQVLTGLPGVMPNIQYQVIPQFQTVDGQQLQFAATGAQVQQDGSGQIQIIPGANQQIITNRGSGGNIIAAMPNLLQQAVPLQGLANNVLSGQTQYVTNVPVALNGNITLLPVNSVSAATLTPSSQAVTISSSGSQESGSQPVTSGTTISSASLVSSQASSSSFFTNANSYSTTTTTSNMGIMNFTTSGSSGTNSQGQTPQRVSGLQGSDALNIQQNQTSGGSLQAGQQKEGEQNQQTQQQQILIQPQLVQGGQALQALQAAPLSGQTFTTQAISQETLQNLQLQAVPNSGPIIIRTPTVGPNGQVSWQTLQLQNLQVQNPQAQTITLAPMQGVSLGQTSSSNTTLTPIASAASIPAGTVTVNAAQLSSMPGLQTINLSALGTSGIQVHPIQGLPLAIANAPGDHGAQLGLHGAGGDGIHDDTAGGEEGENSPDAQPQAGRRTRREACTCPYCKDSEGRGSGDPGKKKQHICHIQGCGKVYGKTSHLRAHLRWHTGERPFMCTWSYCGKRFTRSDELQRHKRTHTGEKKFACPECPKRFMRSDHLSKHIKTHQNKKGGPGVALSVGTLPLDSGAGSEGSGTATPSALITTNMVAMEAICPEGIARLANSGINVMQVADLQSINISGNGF
Sequence of Transcription factor E2F1 (Homo sapiens) (Q01094 whole entry, looked up): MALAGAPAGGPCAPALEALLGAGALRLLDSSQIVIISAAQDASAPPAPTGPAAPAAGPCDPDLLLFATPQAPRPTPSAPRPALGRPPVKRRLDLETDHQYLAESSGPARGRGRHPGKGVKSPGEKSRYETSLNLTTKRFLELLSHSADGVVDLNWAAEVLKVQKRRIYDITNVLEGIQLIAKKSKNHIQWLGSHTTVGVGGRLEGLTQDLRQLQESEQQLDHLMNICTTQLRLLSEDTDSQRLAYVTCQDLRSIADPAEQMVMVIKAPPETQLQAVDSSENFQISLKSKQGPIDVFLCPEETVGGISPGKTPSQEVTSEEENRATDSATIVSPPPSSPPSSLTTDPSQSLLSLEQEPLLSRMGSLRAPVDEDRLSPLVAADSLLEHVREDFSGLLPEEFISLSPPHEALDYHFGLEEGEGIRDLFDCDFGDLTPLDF
Sequence of CCAAT/enhancer-binding protein beta (Homo sapiens) (P17676 whole entry, looked up, the tested form may be a part): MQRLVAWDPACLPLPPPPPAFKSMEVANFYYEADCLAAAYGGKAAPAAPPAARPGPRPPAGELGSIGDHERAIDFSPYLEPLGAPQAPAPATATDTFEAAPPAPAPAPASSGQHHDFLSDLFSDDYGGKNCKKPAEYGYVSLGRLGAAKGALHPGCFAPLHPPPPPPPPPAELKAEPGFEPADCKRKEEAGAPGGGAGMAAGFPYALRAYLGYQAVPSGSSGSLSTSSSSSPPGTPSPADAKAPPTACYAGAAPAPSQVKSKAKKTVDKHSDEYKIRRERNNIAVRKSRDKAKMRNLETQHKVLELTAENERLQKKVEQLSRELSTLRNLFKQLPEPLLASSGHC
Sequence of Hepatocyte nuclear factor 3-beta (Homo sapiens) (Q9Y261 whole entry, looked up): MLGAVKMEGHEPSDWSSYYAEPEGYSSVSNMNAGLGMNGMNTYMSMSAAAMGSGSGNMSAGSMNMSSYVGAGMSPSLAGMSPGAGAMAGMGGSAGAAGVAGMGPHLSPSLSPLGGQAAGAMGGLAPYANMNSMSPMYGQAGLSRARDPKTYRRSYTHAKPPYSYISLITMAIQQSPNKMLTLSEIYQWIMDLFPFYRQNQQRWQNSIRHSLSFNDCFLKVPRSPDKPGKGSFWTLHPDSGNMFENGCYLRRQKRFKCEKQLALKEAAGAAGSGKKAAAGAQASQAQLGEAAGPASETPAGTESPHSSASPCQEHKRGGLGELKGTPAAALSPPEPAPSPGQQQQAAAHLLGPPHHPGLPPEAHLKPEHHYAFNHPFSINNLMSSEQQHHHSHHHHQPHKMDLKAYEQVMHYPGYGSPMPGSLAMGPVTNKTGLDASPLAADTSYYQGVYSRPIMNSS

Consider `CCOC(=O)NC(=S)Nc1ccccc1NC(=S)NC(=O)OCC`, for which the outcome in assay [1], in [2], in assay [3], in [4], in [5] and in assay [6] was inactive. The call in assay [7], in assay [8], in [9], in assay [10], in [11] and in assay [12] was inactive. Also, the call in assay [13], in [14], in assay [15], in assay [16], in [18] and in assay [19] was inactive. The molecule was classed as inactive in [20]. Moreover, the AC50 – broadly, the concentration at which the activity in the assay is half-maximal – in [17] was 1.68 µM (active).
With `C=CC(=O)OCC(CC)CCCC` (stereo not given), the call in [1], in assay [2], in [4], in [5], in assay [6] and in assay [7] was inactive. Further, the outcome in assay [8], in [9], in assay [10], in [11], in assay [12] and in [13] was inactive. Also, the molecule was classed as inactive in assay [14], in assay [15], in [16], in [17], in assay [18] and in [19]. Also, the call in [20] was inactive. In assay [3], the half-maximal activity concentration (AC50) is 147 µM (active).
With `O=C(O)COc1ccccc1`, the molecule was classed as inactive in assay [1], in [2], in assay [3], in assay [4], in assay [5] and in assay [6]. The call in assay [7], in assay [8], in assay [9], in assay [10], in assay [11] and in [12] was inactive. In addition, the call in [13], in assay [14], in assay [15], in assay [16], in assay [17] and in assay [18] was inactive. The molecule was classed as inactive in assay [19] and in assay [20].
With `O=P(O)(Oc1ccccc1)Oc1ccccc1`, the result in assay [1], in assay [2], in assay [3], in [4], in [5] and in assay [6] was inactive. The result in assay [7], in assay [8], in [9], in [10], in assay [11] and in assay [12] was inactive. The outcome in [13], in assay [14], in assay [15], in assay [16], in assay [18] and in [19] was inactive. Also, in [20], the molecule was classed as inactive. In addition, the AC50 in assay [17] was 74.2 µM (active).
